# Assay results from PubChem BioAssay AID902 (National Center for Advancing Translational Sciences (NCATS), 2007).
# Screen size: about 130,000 compounds; about 1,900 (1.5%) were called active. Entries that show only a call come without a potency. Roughly 5% stayed inconclusive and do not appear here. Only a selection was taken, and actives are over-represented in it overall. Values without a mark were called inactive. Calls follow the shape of the dose curve; as a rule, active = well fitted cell-killing curve with a large enough effect; inconclusive = small, poorly fitted or top-dose-only effect; inactive = no such curve, though single readings can be large or run the other way.
# Test: qHTS Screen for Compounds that Selectively Target Cancer Cells with p53 Mutations: Cytotoxicity of p53ts Cells at the Nonpermissive Temperature; also: nearly all actives have a fitted effect of over 55% in size
# Conditions: H1299-p53A138V viability at 39C, ATP luminescence, 24 h; series mostly up to 46.1 µM
# Excerpt: NIH Chemical Genomics Center [NCGC] NIH Molecular Libraries Screening Centers Network [MLSCN] MLSCN Grant: 1 X01 MH079844-01 Assay Submitter (PI): Dr. SUN, YI, University of Michigan NCGC Assay Overview: Synthetic Lethal Screen for Compounds to Kill Cancer Cells with p53 Mutation. Tumor suppressor gene p53 serves as a major cellular barrier against tumorigenesis. […] The goal of this screening is to identify small molecule probes that selectively kill cancer cells with mutations in p53. This screening was carried out using two lines of H1299 lung cancer cells. The H1299-p53 A138V line express a temperature sensitive p53 mutant (p53ts) in which the mutant p53 protein (A138V) is in the mutant confirmation when grown at 39C (the nonpermissive temperature) and in the wild type conformation when grown at 32C (the permissive temperature). A H1299-neo line (p53 null) grown at both 39C and 32C were used as counter-screens to filter out false positive associated with temperature shifting. The small molecular compounds that selectively target mutant p53-containing cancer cells were selected as candidate probes for further study. A cytotoxicity assay based on the measurement of ATP contents in cells was used in this screen. Concentration-responses of all the compounds in the library collection were determined in qHTS using the cell lines and temperature conditions as above.
# NCGC Assay Protocol Summary: Both the H1299-p53A138V and H1299-neo cell lines were provided by Dr.Yi Sun, a PI at the University Michigan. The cells were maintained and cultured at 37C. The resuspended frozen cells were used to plate the cells in the 1536-well assay plates at a density of 600 cells per well in 5 ul medium. The assay plates with the cells were incubated at 37C for 16 to 30 hours before the experiments. The library compounds in DMSO solution were added to the cells in assay plates and incubated 24 hours at 39C (for mutant p53 conformation) or 32C (for normal p53 conformation as control). An ATP_lite assay kit (PerkinElmer) was used to determine the cell viability. Tomaxifen (100uM) was used as the positive control for cell killing. Data were normalized to the controls for basal activity (DMSO only) and 100% killing (100uM tamoxifen). AC50 values were determined from concentration-response data modeled with the standard Hill equation. P53 assay protocol: 1. Reagent; 5 uL H1299-p53A138V or H1299-neo cell cells/well 2. Time; overnight; 37C incubation 3. Compounds; 23 nL; 5.9 nM to 46 uM 4. Controls; 23 nL; Tamoxifen 100 uM 5. Time; 24 hr; 39C incubation 6. Reagent; 3 uL; ATP_Lite reagent 7. Time; 20 min; Room Temperature 8. Detection; Luminescence; Viewlux plate reader Keywords: p53, synthetic lethal, cancer, cell viability, cytotoxicity, H1299 cell line, luminescence, MLSMR, MLSCN, NIH Roadmap, qHTS, NCGC
# Potency is read from the fitted curve at half-maximal effect.
SMILES,Potency,"activity change, negative = cell killing"
CC(=O)OC1C2CCC3C1(CC(O)[C@@]1(O)[C@@H](CC(O)C1(C)C)[C@]3(C)O)C[C@@]2(C)O (stereo not given in full),inactive,
CC1=CC(=O)C2=C(C)C[C@H](O)[C@H]3[C@H](C)C(=O)O[C@@H]3C12 (stereo not given in full),inactive,
C[C@@]1([C@@H](NP(=O)(c2ccccc2)c2ccccc2)c2ccccc2)C[C@H]1CCO,inactive,
CN1C2CC3CC1C(O3)C2O (stereo not given),inactive,
CC[C@@](O)(C(=O)O)c1cc2n(c(=O)c1CO)Cc1cc3ccccc3nc1-2,,11.1% [at 9.22 µM]
CCN(CC)c1ccc(C2C(C(N)=O)=C(C)Nc3nc(SCc4ccccc4)nn32)cc1 (stereo not given),inactive,
CCCCN1C2CCC1CC(OC(c1ccc(F)cc1)c1ccc(F)cc1)C2 (stereo not given),12.6 µM (active),
c1csc(CN2CC3(CCNCC3)C2)n1,inactive,
Cc1cccc(Cn2cccc(C(=O)Nc3ccc4c(c3)OCCO4)c2=O)c1,inactive,
Clc1ccc([C@@H]2C[C@H]3CC[C@@H]2N3)cn1,inactive,
Cn1c(O)c(C=NCCN2CCNCC2)c(=O)n(C)c1=O,inactive,
NCCc1c[nH]c2ccc(O)cc12,inactive,
C[C@]12CC[C@H](O)C[C@@H]1CC[C@H]1[C@H]2CC[C@]2(C)C(=O)CC[C@@H]12,inactive,
Fc1ccc(C(OCCN2CCN(C/C=C\c3ccccc3)CC2)c2ccc(F)cc2)cc1,31.6 µM (active),
CC(C)(O)/C=C\C(=O)[C@](C)(O)[C@H]1[C@H](O)C[C@]2(C)[C@@H]3CC=C4[C@@H](C=C(O)C(=O)C4(C)C)[C@]3(C)C(=O)C[C@@]12C,,-1.33% [at 9.22 µM]
O=C(N/N=C/c1c(O)n(Cc2ccccc2)c(=O)[nH]c1=O)c1ccccc1,inactive,
C[C@@]12CCC3C(CC[C@@H]4CC(O)CC[C@@]34C)C1CCC2O (stereo not given in full),inactive,
CC[C@@H]1CN2CC[C@@H]1C[C@H]2[C@H](O)c1ccnc2ccc(OC)cc12,inactive,
COc1ccc(C2Oc3c(I)c(OC)cc(OC)c3CC2O)cc1OC (stereo not given),inactive,
CC(C)(c1ccc(OC[C@@H]2CO2)cc1)c1ccc(OC[C@H]2CO2)cc1,12.6 µM (active),

SMILES,Potency,"activity change, negative = cell killing"
C=CCSSCC=C,inactive,
COc1cc(C(c2c(O)c3ccccc3oc2=O)c2c(C)n(C)n(-c3ccccc3)c2=O)ccc1O (stereo not given),inactive,
Cn1cc(/C=C/c2nc3ccccc3c(=O)n2-c2ccccc2)c2ccccc21,inactive,
Cc1ccc(N2C(=O)NC(=O)C(CCc3ccncc3)(Cc3cccc(Cl)c3Cl)C2=O)cc1 (stereo not given),inactive,
C/C(=C\C=C/[C@@H](C)C(=O)O)[C@H]1CN[C@H](C(=O)O)[C@@H]1CC(=O)O,inactive,
COc1ccc(NC(=O)Nc2cccc3cccnc23)cc1,15.8 µM (active),
Cc1ccc(-n2c(/C=C/c3cccc(C(F)(F)F)c3)nc3ccccc3c2=O)cc1,inactive,
COc1cc2c(cc1OC)[C@@H]1C(=O)c3ccc(O)c(CC=C(C)C)c3OC1CO2 (stereo not given in full),inactive,
CCN1C[C@]2(C)CC[C@H](O)[C@@]34[C@@H]5CC6[C@@H](OC)C[C@@](O)([C@@H]5[C@@H]6O)[C@H](C[C@@H]23)[C@H]14,inactive,
Clc1ccc(C(c2ccc(Cl)cc2)n2cc[n+](C[C@@H](OCc3ccc(Cl)cc3Cl)c3ccc(Cl)cc3Cl)c2)cc1,15.8 µM (active),
N#Cc1c(Cl)c(Cl)c(Cl)c(C#N)c1Cl,6.31 µM (active),
O=C(Nc1ccc(Cl)cc1C(=O)c1ccccc1)c1cc(Cl)cc(Cl)c1,inactive,
CC(C)Oc1ccc(NC(=O)c2cc3ccccc3o2)cc1,6.31 µM (active),
CCN(CC)CCn1ncc2c(N)ncnc21,,-0.868% [at 9.22 µM]
O=C(NC(c1ccc(Cl)cc1)P(=O)(Oc1ccccc1)Oc1ccccc1)OCc1ccccc1 (stereo not given),inactive,
CCC(C)C(=O)O[C@@H]1C[C@@]2(C)C(c3ccoc3)OC(=O)CC23OC2(C)O[C@@]14[C@@]1(C)C(CC(=O)OC)C5(C)CC1(O)C(O)(C5OC(=O)C1(C)OC1C)C(OC(C)=O)[C@@]34O2 (stereo not given in full),inactive,
CC(C)(Cc1c[nH]c2ccc(Cl)cc12)NCCOc1ccccc1OCC1CC1,25.1 µM (active),
O=C1C2CCN(CC2)C1(CO)CO,inactive,
CN(C)C(=O)Oc1cc(OC(=O)N(C)C)cc(C(O)CNC(C)(C)C)c1 (stereo not given),inactive,
Cc1nnc(NC(=O)c2cccn(Cc3cccc(F)c3)c2=O)s1,inactive,
